Measured values published in the supplement of paper PMC8387472.

Columns and labels:
Conditions in all cases: mESC; 2uM; 72 h treatment, harvest day 5
Rifapentine = compound: CO[C@H]1/C=C/O[C@@]2(C)Oc3c(C)c(O)c4c(O)c(c(/C=N/N5CCN(C6CCCC6)CC5)c(O)c4c3C2=O)NC(=O)/C(C)=C\C=C\[C@H](C)[C@H](O)[C@@H](C)[C@@H](O)[C@@H](C)[C@H](OC(C)=O)[C@@H]1C [Rifapentine]; test: fraction of microhomology deletions among edited reads; higher = more MH deletions
[1] = compound: COc1ccccc1-c1cc(Nc2cccc(CS(N)(=O)=O)c2)ncn1; test: as above
[2] = compound: C[C@@H]1CN(CC(=O)Nc2ccc3c(c2)Cc2cccc(-c4cc(=O)cc(N5CCOCC5)o4)c2S3)C[C@H](C)O1; test: as above
[3] = compound: Cc1cc(C)nc(SCC(=O)Nc2ncc(Cc3cccc4ccccc34)s2)n1; test: as above
[4] = compound: Cc1cccc(CC(=O)N2CCc3c2ccc(-c2cn(C)c4ncnc(N)c24)c3F)n1; test: as above
[5] = compound: NC(=O)c1ccc2nc(-c3ccc(Oc4ccc(Cl)cc4)cc3)[nH]c2c1 [Chk 2 inhibitor II (BML-277)]; test: as above
Tucidinostat (Chidamide) = compound: Nc1cc(F)ccc1NC(=O)c1ccc(CNC(=O)/C=C/c2cccnc2)cc1 [Tucidinostat (Chidamide)]; test: as above
Pemetrexed = compound: Nc1nc2[nH]cc(CCc3ccc(C(=O)N[C@@H](CCC(=O)O)C(=O)O)cc3)c2c(=O)[nH]1 [Pemetrexed]; test: as above
[6] = compound: Nc1ncnc2c1c(-c1cnc3[nH]ccc3c1)nn2C1CCCC1; test: as above
[7] = compound: O=C(c1cccc(Cl)c1F)N1CCN(Cc2cccc(Nc3nccs3)n2)CC1; test: as above
Kenpaullone = compound: O=C1Cc2c([nH]c3ccc(Br)cc23)-c2ccccc2N1 [Kenpaullone]; test: as above
Genistein = compound: O=c1c(-c2ccc(O)cc2)coc2cc(O)cc(O)c12 [Genistein]; test: as above
[8] = compound: O=c1cc(N2CCOCC2)oc2c(-c3ccc4c(c3)OCCO4)csc12; test: as above
Mercaptopurine (6-MP) = compound: S=c1[nH]cnc2nc[nH]c12 [Mercaptopurine (6-MP)]; test: as above
[9] = compound: S=c1nc[nH]c2nc[nH]c12 [6-Mercaptopurine (6-MP) Monohydrate]; test: as above
[10] = compound: CC(=O)O/N=C1\C(=O)N(Cc2cc(Cl)ccc2Cl)c2ccc(Cl)cc21; test: fraction of 1-bp insertions among edited reads; higher = more 1-bp insertion outcomes
[11] = compound: CC(C)(C#N)c1ccc(N2C(=O)OCc3cnc4ccc(-c5cnc6ccccc6c5)cc4c32)cc1; test: as above
[12] = compound: CCCCOc1c(C(=O)c2c(F)cc(C)cc2F)c[nH]c2nncc1-2; test: as above
[13] = compound: CCN1CCN(CC(=O)Nc2ccc(-c3cccc4c(=O)cc(N5CCOCC5)oc34)c3sc4ccccc4c23)CC1; test: as above
[14] = compound: CCc1c2c(nc3ccc(OC(=O)N4CCC(N5CCCCC5)CC4)cc13)-c1cc3c(c(=O)n1C2)COC(=O)[C@]3(O)CC [Irinotecan HCl Trihydrate]; test: as above

29.0 (DMSO control at this site: 1-bp insertion 0.084, MH deletion 0.745, edited 0.133) TTGATGAACTTCCTCTTCTTCTCATGTCTCCGGTCTCCGGTAGGCCACGTGCATGGCCACT
fraction of microhomology deletions among edited reads (Rifapentine): 0.751
fraction of microhomology deletions among edited reads [1]: 0.667
fraction of microhomology deletions among edited reads [2]: 0.482
fraction of microhomology deletions among edited reads [3]: 0.692
fraction of microhomology deletions among edited reads [4]: 0.702
fraction of microhomology deletions among edited reads [5]: 0.741
fraction of microhomology deletions among edited reads (Tucidinostat (Chidamide)): 0.686
fraction of microhomology deletions among edited reads (Pemetrexed): 0.691
fraction of microhomology deletions among edited reads [6]: 0.696
fraction of microhomology deletions among edited reads [7]: 0.662
fraction of microhomology deletions among edited reads (Kenpaullone): 0.631
fraction of microhomology deletions among edited reads (Genistein): 0.718
fraction of microhomology deletions among edited reads [8]: 0.735
fraction of microhomology deletions among edited reads (Mercaptopurine (6-MP)): 0.669
fraction of microhomology deletions among edited reads [9]: 0.633
fraction of 1-bp insertions among edited reads [10]: 0.0853
fraction of 1-bp insertions among edited reads [11]: 0.0763
fraction of 1-bp insertions among edited reads [12]: 0.0825
fraction of 1-bp insertions among edited reads [13]: 0.0366
fraction of 1-bp insertions among edited reads [14]: 0.0846

31.0 (DMSO control at this site: 1-bp insertion 0.315, MH deletion 0.329, edited 0.026) ACCTCCACAGGCTGGGTGGCCCGGAGGCTGGGCGGCCCGGAGGCTGGGCTGGGCGAGTATC
fraction of microhomology deletions among edited reads (Rifapentine): 0.467
fraction of microhomology deletions among edited reads [1]: 0.487
fraction of microhomology deletions among edited reads [3]: 0.512
fraction of microhomology deletions among edited reads (Tucidinostat (Chidamide)): 0.459
fraction of microhomology deletions among edited reads (Pemetrexed): 0.605
fraction of microhomology deletions among edited reads [6]: 0.333
fraction of microhomology deletions among edited reads [7]: 0.391
fraction of microhomology deletions among edited reads (Kenpaullone): 0.518
fraction of microhomology deletions among edited reads (Genistein): 0.477
fraction of microhomology deletions among edited reads [8]: 0.404
fraction of microhomology deletions among edited reads (Mercaptopurine (6-MP)): 0.459
fraction of microhomology deletions among edited reads [9]: 0.408
fraction of 1-bp insertions among edited reads [10]: 0.215
fraction of 1-bp insertions among edited reads [11]: 0.14
fraction of 1-bp insertions among edited reads [12]: 0.2
fraction of 1-bp insertions among edited reads [13]: 0.106
fraction of 1-bp insertions among edited reads [14]: 0.105

21.0 CGATTGAGAGTCAAACGGGCCAGAAAACTCCGGGAACGGGCCAGAAAACTCCGGGGCATGG
fraction of microhomology deletions among edited reads (Rifapentine): 0.216
fraction of microhomology deletions among edited reads [1]: 0.183
fraction of microhomology deletions among edited reads [2]: 0.0533
fraction of microhomology deletions among edited reads [3]: 0.176
fraction of microhomology deletions among edited reads [5]: 0.226
fraction of microhomology deletions among edited reads (Tucidinostat (Chidamide)): 0.127
fraction of microhomology deletions among edited reads (Pemetrexed): 0.186
fraction of microhomology deletions among edited reads [6]: 0.144
fraction of microhomology deletions among edited reads (Kenpaullone): 0.17
fraction of microhomology deletions among edited reads (Genistein): 0.202
fraction of microhomology deletions among edited reads [8]: 0.158
fraction of microhomology deletions among edited reads (Mercaptopurine (6-MP)): 0.16
fraction of microhomology deletions among edited reads [9]: 0.165
fraction of 1-bp insertions among edited reads [10]: 0.0304
fraction of 1-bp insertions among edited reads [11]: 0.021
fraction of 1-bp insertions among edited reads [12]: 0.0327
fraction of 1-bp insertions among edited reads [13]: 0.0195
fraction of 1-bp insertions among edited reads [14]: 0.0253

2.0 (DMSO control at this site: 1-bp insertion 0.364, MH deletion 0.356, edited 0.125) GGTGCCCCCGAGACCTACGCGAACCGAAATCGATGTCCGGTGCGCAAGCAGGGCTGGCGTC
fraction of microhomology deletions among edited reads (Rifapentine): 0.417
fraction of microhomology deletions among edited reads [1]: 0.327
fraction of microhomology deletions among edited reads [2]: 0.123
fraction of microhomology deletions among edited reads [3]: 0.378
fraction of microhomology deletions among edited reads [4]: 0.3
fraction of microhomology deletions among edited reads [5]: 0.397
fraction of microhomology deletions among edited reads (Tucidinostat (Chidamide)): 0.303
fraction of microhomology deletions among edited reads (Pemetrexed): 0.408
fraction of microhomology deletions among edited reads [6]: 0.262
fraction of microhomology deletions among edited reads [7]: 0.256
fraction of microhomology deletions among edited reads (Kenpaullone): 0.29
fraction of microhomology deletions among edited reads (Genistein): 0.4
fraction of microhomology deletions among edited reads [8]: 0.419
fraction of microhomology deletions among edited reads (Mercaptopurine (6-MP)): 0.33
fraction of microhomology deletions among edited reads [9]: 0.321
fraction of 1-bp insertions among edited reads [10]: 0.325
fraction of 1-bp insertions among edited reads [11]: 0.381
fraction of 1-bp insertions among edited reads [12]: 0.379
fraction of 1-bp insertions among edited reads [13]: 0.106
fraction of 1-bp insertions among edited reads [14]: 0.355

43.0 (DMSO control at this site: 1-bp insertion 0.134, MH deletion 0.714, edited 0.104) AGTTTAACTTACTCCGGCCAAAAAAGAACTGCACCTCTGGAGCGGGTTAGTGGTGGTGGTA
fraction of microhomology deletions among edited reads (Rifapentine): 0.683
fraction of microhomology deletions among edited reads [1]: 0.663
fraction of microhomology deletions among edited reads [2]: 0.698
fraction of microhomology deletions among edited reads [3]: 0.639
fraction of microhomology deletions among edited reads [4]: 0.717
fraction of microhomology deletions among edited reads [5]: 0.677
fraction of microhomology deletions among edited reads (Tucidinostat (Chidamide)): 0.68
fraction of microhomology deletions among edited reads (Pemetrexed): 0.625
fraction of microhomology deletions among edited reads [6]: 0.662
fraction of microhomology deletions among edited reads [7]: 0.686
fraction of microhomology deletions among edited reads (Kenpaullone): 0.658
fraction of microhomology deletions among edited reads (Genistein): 0.671
fraction of microhomology deletions among edited reads [8]: 0.688
fraction of microhomology deletions among edited reads (Mercaptopurine (6-MP)): 0.614
fraction of microhomology deletions among edited reads [9]: 0.592
fraction of 1-bp insertions among edited reads [10]: 0.0687
fraction of 1-bp insertions among edited reads [11]: 0.0941
fraction of 1-bp insertions among edited reads [12]: 0.0843
fraction of 1-bp insertions among edited reads [13]: 0.0439
fraction of 1-bp insertions among edited reads [14]: 0.113
